Drawing on PubChem BioAssay, this text covers z-score and composite z-score for nine compounds.

Assay [1] can be described thus: compound effects on lung adenocarcinoma cell viability – A549, calcein-AM fluorescence, 48 h, basal, profiling panel (AID 1162). Further: test concentration not given here. The note with it: higher = more signal.
The nature of assay [2]: compound effects on differentiated 3T3-L1 adipocyte viability – cell-based, 3T3-L1 adipocytes, calcein-AM fluorescence, 48 h, basal, profiling panel (AID 1163). Further: test concentration not given here. The note with it: 3T3-L1 adipocytes viability, higher = more signal.
Assay [3] is described as follows: compound effects on hepatocellular carcinoma cell viability – HepG2, calcein-AM fluorescence, 48 h, basal, profiling panel (AID 1164). Further: test concentration not given here. Particulars: higher = more signal.
A short description of assay [4]: compound effects on multiple myeloma cell viability – MM1S, calcein-AM fluorescence, 48 h, basal, profiling panel (AID 1165).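 Further: viability of MM1S multiple myeloma cells under basal unstimulated conditions; test concentration not given here.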 The note with it: higher = more signal.
Assay [5] in a line: calcein-AM signal in unstimulated myeloma cells – cell-based, calcein-AM fluorescence, 48 h, PK04 Diversity Set, profiling panel (AID 1166).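 Further: cells grown under basal conditions without added stimulus; test concentration not given here.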 The note with it: RPMI8226 myeloma viability, higher = more signal.
Assay [6] can be described thus: JC-1 mitochondrial signal, unstimulated HepG2 cells – cell-based, JC-1 fluorescence, 24 h, 100 nL compound, profiling panel (AID 1167). Further: test concentration not given here. The note with it: HepG2 mitochondrial potential, higher = more signal.
Assay [7] can be described thus: JC-1 mitochondrial signal, unstimulated adipocytes – cell-based, JC-1 fluorescence, 3T3-L1 adipocytes, 24 h, 100 nL compound, profiling panel (AID 1168). Further: test concentration not given here. The note with it: JC-1 mitochondrial fluorescence, higher = more signal, called active from +8 up or from −8 down.
Assay [8] in a line: JC-1 mitochondrial signal, unstimulated myeloma cells – cell-based, JC-1 fluorescence, RPMI8226, 24 h, 100 nL compound, profiling panel (AID 1169). Further: test concentration not given here. The note with it: JC-1 mitochondrial potential fluorescence, higher = more signal.
Assay [9] in a line: JC-1 mitochondrial signal, unstimulated MM1S myeloma – cell-based, JC-1 fluorescence, 24 h, 100 nL compound, profiling panel (AID 1170). Further: test concentration not given here. Particulars: MM1S mitochondrial potential, higher = more signal.
The nature of assay [10]: resazurin metabolic signal in A549 cells – cell-based, resazurin fluorescence, 24 h, PK04 Diversity Set, profiling panel (AID 1171). Further: test concentration not given here. The note with it: A549 viability, higher = more signal, called active from +8 up or from −8 down. (Alamar Blue is a resazurin reagent that responds to reducing activity.)
Assay [11] can be described thus: resazurin metabolic signal in HepG2 cells – cell-based, resazurin fluorescence, 24 h, PK04 Diversity Set, profiling panel (AID 1172). Further: test concentration not given here. Particulars: HepG2 viability, higher = more signal.
Assay [12] is described as follows: budding yeast growth changes without added modifier – OD600, strain BY4716, 24 h, basal condition, primary screen (AID 1173). The note with it: S. cerevisiae BY4716 growth, OD600, 24 h; higher = more signal, called active from +8 up or from −8 down.
Assay [13] in a line: viability profiling in MM1S myeloma cells – cell-based, resazurin fluorescence, basal, 24 h, PK04 Diversity Set, profiling panel (AID 1174). Further: test concentration not given here. The note with it: higher = more signal, called active from +8 up or from −8 down.
Assay [14] concerns the target Dihydroorotate dehydrogenase (quinone), mitochondrial (Plasmodium falciparum (isolate 3D7)) (UniProt Q08210). The experiment in a line: inhibition of P. falciparum DHODH – biochemical, C-terminal His tag, absorbance 600 nm, primary screen (AID 1175).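 Further: recombinant parasite enzyme with a five histidine tag at its C terminus; test concentration not given here.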 Particulars: PfDHODH enzyme, DCIP absorbance 600 nm; higher = more signal, called active from +8 up or from −8 down.
A short description of assay [15]: inhibition of PAO1 biofilm formation – strain PAO1, LB-PBS medium, absorbance 600 nm, primary screen (AID 1176). Further: test concentration not given here. Particulars: P. aeruginosa PAO1 growth/biofilm, A600, 12 h; higher = more signal.
Assay [16] is described as follows: growth modulation of vineyard yeast isolate – strain RM11-1a, OD600, basal, 24 h, primary screen (AID 1177).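 Further: cultures grown under basal conditions with no added stressor; test concentration not given here.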 The note with it: S. cerevisiae RM11-1a growth, OD600, 24 h; higher = more signal, called active from +8 up or from −8 down.
Assay [17] in a line: growth of efflux-deficient E. coli DRC39 – strain DRC39, OD650, 24 h, E. coli filamentation inducers, primary screen (AID 1178).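 Further: growth measured as culture turbidity by optical density at 650 nm; test concentration not given here.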 Particulars: E. coli DRC39 acrAB, higher = more signal, called active from +8 up or from −8 down.
Assay [18] in a line: growth of efflux-deficient E. coli DRC39 – strain DRC39, OD650, 48 h, E. coli filamentation inducers, primary screen (AID 1179).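 Further: screen aims at cell division blockers that make cells filament.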 Particulars: E. coli DRC39 delta-acrAB growth, higher = more signal, called active from +8 up or from −8 down.
Assay [19] in a line: viability profiling in RPMI8226 myeloma cells – cell-based, resazurin fluorescence, basal, 24 h, PK04 Diversity Set, profiling panel (AID 1180).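 Further: RPMI8826 multiple myeloma cell line at 5000 cells per well; test concentration not given here.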 The note with it: higher = more signal.
For assay [20], the target named is E3 ubiquitin-protein ligase XIAP (Homo sapiens) (UniProt P98170). Kind of assay: small molecules binding XIAP protein – biophysical, small-molecule microarray, fluorescence 635 nm, primary screen (AID 1181).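 Further: score merges 667 nm emission and signal to noise over triplicate slides.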 The note with it: higher = more signal.
Sequence of E3 ubiquitin-protein ligase XIAP (Homo sapiens) (P98170 whole entry, looked up): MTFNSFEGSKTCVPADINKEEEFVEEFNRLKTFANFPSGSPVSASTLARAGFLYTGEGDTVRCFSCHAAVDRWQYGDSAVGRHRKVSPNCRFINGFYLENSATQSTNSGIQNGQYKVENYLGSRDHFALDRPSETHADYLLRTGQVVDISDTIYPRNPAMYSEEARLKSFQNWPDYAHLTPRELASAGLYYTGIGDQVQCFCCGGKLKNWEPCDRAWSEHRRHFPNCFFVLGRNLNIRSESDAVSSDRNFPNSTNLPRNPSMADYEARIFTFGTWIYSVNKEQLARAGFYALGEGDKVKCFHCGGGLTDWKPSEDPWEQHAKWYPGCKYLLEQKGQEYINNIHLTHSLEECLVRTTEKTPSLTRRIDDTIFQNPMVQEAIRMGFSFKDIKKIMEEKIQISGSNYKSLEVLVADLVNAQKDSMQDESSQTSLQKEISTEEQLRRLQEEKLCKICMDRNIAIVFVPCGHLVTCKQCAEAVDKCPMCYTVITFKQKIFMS

The source made the active and inactive calls. Unless noted, how the calls were made is not given here.

Sequence of Dihydroorotate dehydrogenase (quinone), mitochondrial (Plasmodium falciparum (isolate 3D7)) (Q08210 whole entry, looked up): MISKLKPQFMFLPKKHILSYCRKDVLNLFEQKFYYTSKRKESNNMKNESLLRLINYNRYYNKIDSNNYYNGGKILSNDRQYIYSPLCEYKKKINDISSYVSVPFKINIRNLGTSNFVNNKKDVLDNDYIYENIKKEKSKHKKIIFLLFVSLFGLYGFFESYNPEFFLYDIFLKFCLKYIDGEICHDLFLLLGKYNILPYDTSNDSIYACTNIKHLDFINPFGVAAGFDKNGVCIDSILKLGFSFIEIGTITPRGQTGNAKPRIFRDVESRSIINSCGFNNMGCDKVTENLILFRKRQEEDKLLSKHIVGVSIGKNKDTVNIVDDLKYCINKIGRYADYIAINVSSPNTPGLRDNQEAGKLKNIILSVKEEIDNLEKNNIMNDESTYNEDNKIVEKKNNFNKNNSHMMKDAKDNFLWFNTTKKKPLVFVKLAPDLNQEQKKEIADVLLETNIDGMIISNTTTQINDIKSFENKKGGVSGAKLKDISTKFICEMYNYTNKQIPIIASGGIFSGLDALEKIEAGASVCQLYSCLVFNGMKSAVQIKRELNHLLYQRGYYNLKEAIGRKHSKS

As for `COc1cc2c(cc1OC)CN(C(=O)[C@@H]1[C@H]3C(=O)O[C@H](c4ccccc4)[C@H](c4ccccc4)N3[C@H](c3ccc(O)cc3)[C@@]13C(=O)Nc1ccccc13)CC2`, the z-score was 1.62 in assay [1]; 1.45 in assay [2]; 1.01 in assay [3]; 0.0197 in assay [4]; -1.62 in [5]; -0.574 in assay [6]. Moreover, the z-score was 0.382 (inactive) in [7]; -1.08 in [8]; -0.404 in assay [9]; 1.6 (inactive) in assay [10]; -0.313 in assay [11]; -0.128 (inactive) in assay [12]. The z-score was 0.118 (inactive) in assay [13]; 0.614 (inactive) in assay [15]; 0.028 (inactive) in [16]; 1.07 (inactive) in [17]; -0.4 (inactive) in assay [18]; 0.109 in [19]. In addition, the results for the composite z-score in assay [14] and in [20] were -0.228 (inactive) and -0.201, respectively.
Consider `CC1(C)C2C=C(C(O)C3C=CC4C(=O)NC(=O)C4N3Nc3ccc(Cl)cc3Cl)C[C@@H]1C2` (stereo not given in full), for which the z-score was -2.48 in assay [1]; -0.88 in [2]; -1.8 in [3]; -3.73 in [4]; -4.1 in [5]; -4.27 in assay [6]. Moreover, the z-score in assay [7] is -0.803 (inactive); in assay [8] it was -1.14; in assay [9], -1.04; in assay [10], -1.85 (inactive); in [11], -2.13; in assay [12], -7.58 (inactive). For the same compound, the z-score in assay [13] was -1.9 (inactive); in assay [15], 1.55 (inactive); in [16] it was 0.84 (inactive); in [17] it was -0.274 (inactive); in [18], -1.08 (inactive); in assay [19], -1.79. Further, the composite z-score was 0.356 (inactive) in assay [14] and -0.0769 in assay [20].
On to `[N-]=[N+]=NCc1ccccc1C[C@]1(C(=O)N2CCCCC2)N=C(c2ccc(OCCCO)cc2)O[C@H]1c1ccccc1N=[N+]=[N-]`, for which the z-score was -1.27 in assay [1]; 1.03 in assay [2]; -0.454 in assay [3]; -2.18 in assay [4]; -3.48 in assay [5]; 0.345 in [6]. For the same compound, the z-score was -0.187 (inactive) in [7]; -1.16 in assay [8]; -1.07 in assay [9]; -0.6 (inactive) in assay [10]; 0.297 in assay [11]; 0.264 (inactive) in assay [12]. Further, the z-score in [13] is -2.36 (inactive); in assay [15] it was 0.426 (inactive); in assay [16], 0.875 (inactive); in [17], 0.173 (inactive); in assay [18], -0.446 (inactive); in [19] it was -2.4. In addition, the figures for the composite z-score in [14] and in [20] were 0.168 (inactive) and -0.332, respectively.
Take `CC1CC/C=C\[C@H]2OC34C=CCN(Cc5ccccc5)C(=O)[C@H]3N(CCCO)C(=O)[C@@H]4C2C(=O)O1` (stereo not given in full): the z-score in [1] is -0.0905; in assay [2], 0.324; in [3], -0.0453; in assay [4], -0.142; in assay [5], 0.197; in [6] it was 0.0693. Further, the z-score was 0.237 (inactive) in assay [7]; -0.0499 in assay [8]; 1.68 in [9]; -0.433 (inactive) in assay [10]; -0.385 in assay [11]; -0.739 (inactive) in assay [12]. Further, the z-score is 0.0639 (inactive) in [13]; -0.0963 (inactive) in assay [15]; -0.52 (inactive) in assay [16]; 1.02 (inactive) in assay [17]; 0.568 (inactive) in [18]; 0.44 in assay [19]. Besides, the composite z-score in assay [14] was -0.311 (inactive); in [20], -0.176.
For `C#C[C@H](O[Si](C#Cc1ccc(Oc2ccccc2)cc1)(C(C)C)C(C)C)c1ccccc1`, the z-score in assay [1] is -2.21; in assay [2], -1.19; in assay [3] it was -1.48; in assay [4], -3.02; in [5], -4.16; in assay [6] it was -3.3. In addition, the z-score in [7] is -0.805 (inactive); in assay [8] it was -0.836; in [9], -1.34; in [10], -1.3 (inactive); in assay [11] it was -1.03; in [12], -12.7 (active). In addition, the z-score is -0.675 (inactive) in [13]; 0.702 (inactive) in assay [15]; 0.619 (inactive) in assay [16]; -0.363 (inactive) in assay [17]; -0.172 (inactive) in assay [18]; -1.73 in [19]. Moreover, the composite z-score in assay [14] is -0.289 (inactive); in assay [20], -0.132.
In the case of `COC(=O)[C@@]1(Cc2ccc(F)cc2)[C@H]2c3cc(C(=O)N(C)C)n(Cc4ccccc4)c3C[C@H]2CN1C(=O)c1ccccc1`, the z-score is -0.799 in assay [1]; -0.184 in assay [2]; -0.344 in assay [3]; -0.812 in assay [4]; -0.997 in assay [5]; 0.746 in [6]. In addition, the z-score is -0.85 (inactive) in assay [7]; -0.28 in assay [8]; -0.529 in assay [9]; -0.631 (inactive) in [10]; -1.49 in [11]; 1.98 (inactive) in [12]. Further, the z-score was -0.946 (inactive) in assay [13]; 0.976 (inactive) in assay [15]; 1.61 (inactive) in assay [16]; -0.342 (inactive) in [17]; 0.232 (inactive) in assay [18]; -2.86 in assay [19]. Also, the results for the composite z-score in assay [14] and in assay [20] were 0.151 (inactive) and -0.2, respectively.
As for `C=CCN1C(=O)[C@@]2(Cc3ccccc31)N=C(c1ccc(OCCCO)cc1)O[C@H]2c1ccccc1`, the z-score in assay [1] is -0.914; in [2] it was -0.107; in [3], -1.38; in assay [4] it was -3.23; in assay [5], -2.16; in [6], -0.927. In addition, the z-score in assay [7] is 0.133 (inactive); in assay [8], -0.942; in [9], -1.29; in assay [10], -1.99 (inactive); in [11] it was -0.0935; in assay [12] it was -2.94 (inactive). The z-score in [13] is -2.21 (inactive); in [15], 0.122 (inactive); in [16], 1.4 (inactive); in assay [17], 1.27 (inactive); in [18], 0.775 (inactive); in assay [19] it was -2.81. The composite z-score in [14] is 0.161 (inactive); in [20], -0.0009.
Turning to `COC(=O)[C@@]1(CCC(=O)OC(C)(C)C)N=C(c2ccc(OCCCO)cc2)O[C@H]1c1ccccc1N=[N+]=[N-]`, the z-score in [1] was -1.99; in [2], 1.12; in assay [3], -1.92; in assay [4], -3.6; in assay [5], -3.93; in [6] it was -0.429. The z-score in assay [7] is 0.581 (inactive); in assay [8], -1; in [9] it was -2.34; in assay [10] it was -2.08 (inactive); in assay [11], -1.15; in assay [12], 0.381 (inactive). For the same compound, the z-score was -6.96 (inactive) in assay [13]; 2.78 (inactive) in assay [15]; 1 (inactive) in assay [16]; 0.276 (inactive) in assay [17]; -0.903 (inactive) in [18]; -5.04 in [19]. Further, the composite z-score in assay [14] is 0.414 (inactive); in assay [20], 0.168.
In the case of `COCCOC(=O)N1C(=O)[C@@]2(c3cc(C#CCNC(N)=O)ccc31)[C@H](C(=O)Nc1nc3ccccc3s1)[C@H]1C(=O)O[C@H](c3ccccc3)[C@H](c3ccccc3)N1[C@@H]2c1ccc(OCCO)cc1`, the z-score in assay [1] is -0.649; in [2], 1.2; in assay [3], -1.22; in assay [4] it was -2.58; in assay [5], -0.0496; in [6], -3.26. Further, the z-score in assay [7] was 1 (inactive); in assay [8] it was -0.692; in assay [9] it was -1.53; in [10], 0.385 (inactive); in assay [11], 0.382; in [12], 1.83 (inactive). Besides, the z-score in [13] was 0.114 (inactive); in [15], 2.41 (inactive); in [16], 1.41 (inactive); in [17], -0.27 (inactive); in assay [18] it was -0.463 (inactive); in assay [19], -0.397. Also, the values for the composite z-score in assay [14] and in assay [20] were -0.716 (inactive) and 0.0402, respectively.
